# Reference: PubChem BioAssay (NCATS)
# Results filed as inconclusive are left out. Where a call stands in place of a potency, no number is given. Calls of active or inactive are those of the source. Calls follow the shape of the dose curve; as a rule, active = well fitted cell-killing curve with a large enough effect; inconclusive = small, poorly fitted or top-dose-only effect, or effect the other way; inactive = no such curve, though single readings can be large or run the other way.
# Assay: Viability qHTS for spleen associated tyrosine kinase inhibitor (SYKi) drug resistant MV4-11 cells (AID 1963824); also: nearly all actives have a fitted effect of over 35% in size
# Conditions: SYKi-resistant MV4-11 viability, CellTiter-Glo, 72 h; series mostly up to 45 µM
# Procedure, shortened: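 SYK-inhibitor-resistant MV4-11 AML cells were seeded at 500 per well onto compound and cultured 72 hours (37 °C, 5% CO2). CellTiter-Glo was then added, and after 10 min at room temperature, luminescence gave viability.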
# Potency is read from the fitted curve at half-maximal effect.
row,Structure (SMILES),Potency
1,CO[C@H]1C[C@@H]2CC[C@@H](C)[C@@](O)(O2)C(=O)C(=O)N2CCCC[C@H]2C(=O)O[C@H]([C@H](C)C[C@@H]2CC[C@@H](OP(C)(C)=O)[C@H](OC)C2)CC(=O)[C@H](C)/C=C(\C)[C@@H](O)[C@@H](OC)C(=O)[C@H](C)C[C@H](C)/C=C/C=C/C=C/1C,3.72 µM (active)
2,COc1cc(O)cc2c1C(=O)OC(C)C2 (centres undefined),inactive
3,CC(C)(O)/C=C/C(=O)[C@](C)(O)[C@H]1[C@H](O)C[C@@]2(C)[C@@H]3CC=C4[C@@H](C[C@H](O[C@@H]5O[C@H](CO)[C@@H](O)[C@H](O)[C@H]5O)C(=O)C4(C)C)[C@]3(C)C(=O)C[C@]12C,6.11 µM (active)
4,CC(C)(C)C1CCN(C(=O)n2ncc(C(O)(c3ccccc3)c3ccccc3)n2)CC1,8.2 µM (active)
5,C/C=C(\C)C(=O)OC[C@H]1O[C@H](O[C@H]2O[C@H](CO)[C@@H](O)[C@H](O)[C@H]2O[C@@H]2O[C@H](CO)[C@@H](O)[C@H](O)[C@H]2O)[C@H](O[C@@H]2O[C@H](CO)[C@@H](O)[C@H](O)[C@H]2O)[C@@H](O)[C@@H]1O,inactive
6,CC(=O)N[C@@H](C(=O)O[C@H]1CCC(C)(C)[C@@H]2CCC3=C(COC3=O)[C@@]12C)C(C)C,inactive
7,CC1=C(CCC(C)O[C@@H]2O[C@H](CO)[C@@H](O)[C@H](O)[C@H]2O)C(C)(C)CCC1=O (some centres undefined),inactive
8,Cc1ccc2c(Nc3ccc(Cl)cc3)nccc2c1Nc1ncccc1-c1ncnc2nc[nH]c12,2.31 µM (active)
9,COc1ccc2c(c1O[C@H]1CCNC1)CCC2,inactive
